The list is not random: actives were taken first. Their share in the collection is about 6.2%.
FMDV antiviral = High Throughput Screening for Foot and Mouth Disease Virus Antivirals; FMDV antiviral cell-based qHTS; Potency, µM (top dose mostly 57.9 µM), for inactives: at the highest dose activity change, negative = inhibition, hits mostly inhibitors; hit rate 1.2% among 410,000; AID 1159524, 2015; calls by dose curve; tested in HEK293T cells; further: read-out not given here; potency means the concentration at half of the fitted maximal effect; nearly all actives have a fitted effect of over 45% in size
HCMV inh = qHTS Assay for inhibitors of the human cytomegalovirus (HCMV); HFF cells, HCMV-luciferase reporter, 72 h; hits give low values; activity change, negative = inhibition, % at 57.5 µM; hit rate 4.5% among 410,000; in the data active means activity change below about -60%; inconclusive means no clear call, values can overlap the other calls; inactive means above about -39%
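Compounds were evaluated in HFFs infected with an HCMV luciferase reporter virus (MOI 1 PFU/cell). Luciferase in lysates collected 72 h post infection served as the replication measure.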
Lassa entry inh = qHTS for Inhibitors of binding or entry into cells for Lassa Virus; Lassa virus pseudotype entry inhibition, cell reporter; Potency, µM (highest dose often 37.9 µM), without a hit: at the highest dose activity change, negative = inhibition, hits mostly inhibitors; hit rate 1.2% among 300,000; AID 540256, 2011; calls by dose curve; tested in HEK293 cells; further: potency means the concentration at half of the fitted maximal effect; nearly all actives have a fitted effect of over 50% in size
MARV entry inh = qHTS for inhibitors of binding or entry into cells for Marburg Virus; Potency, µM (highest dose often 37.8 µM), for inactives: at the highest dose activity change, negative = inhibition, actives largely listed as inhibitors; Marburg virus pseudotyped entry inhibition, cell reporter; hit rate 1.8% among 300,000; calls by dose curve; tested in HEK293 cells; further: potency means the concentration at half of the fitted maximal effect
* marks the source's active call; other numbers are inactive results; u = inconclusive; x = no result shown; + = active, no number; [ ] = dose if it differs, or a comment. On the % scale 0 is the no-effect control and ±100 the full control effect.

SMILES	FMDV antiviral	HCMV inh	Lassa entry inh	MARV entry inh
CC(C)CCNC(=O)c1cc(C(=O)c2cc(Br)ccc2O)cn(CCC(C)C)c1=O	u	-73*	2%	-19%[46.1 µM]
COc1cc(C(c2sc3nc(C)nn3c2O)N2CC(C)OC(C)C2)cc(OC)c1OC (stereo not given)	-18%	13	x	0%
O=C1NC2(CCCCCC2)C(=O)N1Cc1cccc(Cl)c1	u	-20	10%[46.1 µM]	-23%[46.1 µM]
CCn1cc(SCC(=O)NCC2CCCO2)c2ccccc21 (stereo not given)	0%	-7	x	x
CCOC(=O)Cn1nc(C)c(NC(=O)COc2ccc(C)c(C)c2)c1C	-22%	-61*	4%[46.1 µM]	14%[46.1 µM]
COc1ccc(Nc2c3c(nc4ccc(C)cc24)CCC3)cc1	u	-81*	x	x
CC(C)(CNC(=O)c1cc([N+](=O)[O-])ccc1N1CCC(Cc2ccccc2)CC1)N1CCOCC1	-28%	-63*	x	x
CN(C)c1ncc2nc(-c3ccc(F)cc3)c(=O)n(Cc3cccs3)c2n1	-4%	x	x	x
Cc1cccc(OCCCCCN2CCOCC2)c1	28%	49	4%	9%
O=S(=O)(NCCc1csc(-c2cccc(F)c2)n1)c1cc(F)ccc1F	32%	-106*	-3%[46.1 µM]	x
Cc1ccc(NC(=O)C2CCN(S(=O)(=O)c3cccs3)CC2)cc1	-19%	-28	u	u
O=C(COC(=O)c1ccccc1)Nc1ccc(Cl)cn1	14%	-4	u	-1%[46.1 µM]
Cc1cc(NC(=O)CCC(=O)N(c2ccc(F)cc2)C2(C(=O)NC3CCCCC3)CCCC2)no1	-29%	-21	-23%	11µM*
Cc1cccc(NC(=O)CNC(=O)C23CC4CC(CC(Cl)(C4)C2)C3)n1	-12%	-4	-5%	-5%
CCC(CC)C(=O)Nc1ccc(OCc2cc(=O)n3ccsc3n2)cc1	-4%	11	10%[46.1 µM]	-13%[46.1 µM]
Oc1ccccc1N=Nc1ccccc1O	56%	-99*	x	x
CCOc1ccccc1NC(=O)c1nc(S(=O)(=O)Cc2cccc(C)c2)ncc1Cl	14µM*	-113*	2%[46.1 µM]	-6%[46.1 µM]
O=C(Nc1ccncc1)c1c(Cl)cccc1Cl	-2%	-66*	x	x
O=C(CSc1nnc(NC(=O)c2ccc(F)cc2)s1)NCc1ccco1	40%	72	u	u
Cc1ccc2c(CN3CCN(Cc4ccc5c(c4)OCO5)CC3)cc(=O)oc2c1C	x	37	-26%	-22%
CC(=O)N(c1nc(CCl)cs1)c1ccc(C)cc1C	-9%	2	x	x
CCC1=NN(C(=O)c2ccccc2O)C(O)(c2ccccc2)C1 (stereo not given)	-8%	-76*	x	x
CC(=NNC(=S)N1CC2CCC(CC2)C1)c1ccncn1	0%	-98*	0.32µM*	u
CN(C)C(=O)c1ccc(NC(=O)COc2cccc3c2OC(C)(C)C3)cc1	-13%	-101*	5%	-1%
NC(Cc1ccc(C(F)(F)F)cc1)c1csc(Nc2ccc(C(=O)c3ccccc3)cc2)n1 (stereo not given)	-24%	-63*	x	x
SMILES	FMDV antiviral	HCMV inh	Lassa entry inh	MARV entry inh
COc1ccc(-n2c(CN3CCN(c4ccc(F)cc4)CC3)nc3ccc([N+](=O)[O-])cc3c2=O)c(OC)c1	-8%	-92*	u	-21%[46.1 µM]
COc1ccc(C2c3[nH]c4ccccc4c3CCN2Cc2cccn2-c2ncccn2)cc1C (stereo not given)	-2%	-99*	u	7.1µM*
COc1cc(-c2nc3nc(C)cc(C)n3c2Nc2ccc(Cl)cc2)ccc1O	-6%	136	u	-8%[46.1 µM]
Cn1c2ccccc2c2cc([N+](=O)[O-])ccc21	-3%	-19	-2%	-6%
Cc1cccc(C(=O)OCC(=O)NC(=O)NC2CCCCC2)c1	-21%	-4	x	x
Cc1ccccc1Cn1cc(NS(=O)(=O)c2cn(C)nc2C)cn1	-15%	-60*	x	x
O=S(=O)(Oc1ccccc1N1CCCCC1)c1ccccc1	0%	-61*	-3%[46.1 µM]	u
COc1ccc(/C=C/C(=O)c2ccc(O)cc2O)cc1	34%	x	x	x
O=C(O)CC(=O)Nc1ccc(Oc2ccc(C(F)(F)F)cn2)c(Cl)c1	24%	-27	-16%[46.1 µM]	6%[46.1 µM]
Cc1cc(C(=O)N/N=C/c2cc(Br)cc(Br)c2OC(=O)c2cccc(F)c2)n[nH]1	-23%	-96*	12µM*	18µM*
CC(=O)OC(C=C(C)C)C/C(C)=C/COc1c2ccoc2cc2oc(=O)ccc12 (stereo not given)	-24%	-16	x	x
Cc1cc(C)cc(Oc2nc3ccccn3c(=O)c2/C=C(\C#N)c2nc3ccccc3s2)c1	u	-5	-10%[46.1 µM]	30%[46.1 µM]
Cc1c(C(=O)Nc2ccc(F)cc2)oc2ccc(S(=O)(=O)N3CC(C)CC(C)C3)cc12 (stereo not given)	x	-12	u	u
CN(C(=O)CSc1nnc(-c2cccs2)o1)C1CCS(=O)(=O)C1 (stereo not given)	7%	-4	20%[46.1 µM]	13%[46.1 µM]
O=C(O)CCN1C(=O)/C(=C\c2cccc(Oc3ccccc3)c2)SC1=S	-18%	u	0%	0%
O=C(CCNS(=O)(=O)c1ccc2c(c1)CCCC(=O)N2)NCc1ccc(Cl)cc1	-22%	-7	5%[46.1 µM]	x
O=C(Nc1ccc(Cl)cn1)C1CCN(S(=O)(=O)c2cccs2)CC1	u	-72*	x	x
NCCCn1c(C(=O)c2cc(Cl)c(N)c(Cl)c2)c2ccc(C(F)(F)F)cc2[n+]1[O-]	-22%	29	x	x
COc1ccc2c(c1)c(C(C)=O)c(C)n2-c1ccccc1	x	-1	4%	3%
COc1ccc(Cn2c(C(=O)O)c(CNCc3cccs3)c3ccc(C)cc32)cc1	6%	-66*	u	x
COc1cc(C(=O)CC2(O)C(=O)N(Cc3ccccc3Cl)c3ccccc32)cc(OC)c1OC (stereo not given)	-12%	-71*	u	-26%[46.1 µM]
Fc1ccc(N2CCN(c3ncnc4c3nc3n4CCCC3)CC2)cc1	1.8µM*	-27	5%[46.1 µM]	3%[46.1 µM]
Cc1ccc(CN2CC3CC(C2)c2cccc(=O)n2C3)cc1 (stereo not given)	-25%	1	-13%	-16%
CC1=C(C(=O)Nc2cc(C(=O)N3CCN(c4ccc(Cl)cc4)CC3)ccc2C)SCCO1	22µM*	u	x	x
CCOc1ccc(-c2c(C)n(-c3ccc(OCC)cc3)c3[n+]2CCCCC3)cc1	u	-95*	u	u
CC(=O)OC1CC2C(C)(C)C(=O)C=C[C@]2(C)C2CC[C@]3(C)C(=CC(=O)OC3c3ccoc3)[C@]12C (stereo not given in full)	25µM*	x	x	x
C[C@H](O)C#Cc1cnc2c(c1)C(=O)N([C@H](C)CO)C[C@@H](C)[C@@H](CN(C)Cc1ccc(-c3ccccc3)cc1)O2	-17%	-71*	x	x
O=C1NCN(c2ccccc2)C12CCN(C(c1ccccc1OC(F)(F)F)c1nnnn1Cc1ccccc1)CC2 (stereo not given)	-9%	-21	x	x
O=C(C=Cc1ccccc1O)c1ccccc1O	u	20	-14%[46.1 µM]	u
Cc1cc(NC(=O)c2cc(-c3ccccc3C)nc3ccccc23)no1	-9%	-74*	-21%	-28%

Screening results deposited in PubChem by National Center for Advancing Translational Sciences (NCATS).
